# Results filed as inconclusive are left out. Entries that show only a call come without a potency. Some structures have more than one record in an assay (separate samples or runs), and their calls can disagree. Activity calls are given as the source filed them. Calls come from the whole dose curve; as a rule, active = well fitted inhibition curve with a large enough effect; inconclusive = small, poorly fitted or top-dose-only effect; inactive = flat fitted curve, though single readings scatter.
# Experiment: qHTS for Inhibitors of Plasmodium falciparum (HB3) proliferation (AID 504318); note: nearly all actives have a fitted effect of over 60% in size
# Settings: P. falciparum HB3 in erythrocytes, SYBR Green DNA, 72 h; series mostly up to 7.21 µM
# Text: Plasmodium falciparum is a virulent malarial parasite that kills 1-2 million people worldwide each year. Malaria not only inflicts tremendous suffering and morbidity on the human population, but has dramatically influenced the course of civilization with profound sociological and economic implications (Shah, S. 2010). Transmitted by mosquitoes, the sporozoite form of the parasite enters the blood stream to infect hepatocytes, where they become merozoites that infect red blood cells (erythrocytes). Within erythrocytes, merozoites begin a […] cycle of growth and division, after which the parasite is released to infect new red blood cells. Gametocytes, which form within erythrocytes as well, circulate in the bloodstream and are ingested by the mosquito, thereby completing the life cycle (see CDC website). To profile malarial lines for differential chemical responses and to identify inhibitors of malarial growth, an assay that measures P. falciparum growth and replication within erythrocytes was employed. This assay uses a DNA binding fluorescent dye (SYBR Green) to detect parasite DNA following cell lysis. Because mature erythrocytes lack DNA, only Plasmodium-derived DNA is detected. The P. falciparum line cp250, derived from a malarial isolate from Cambodia, (Mu, J., et al. 2010) was added to the panel of lines, Dd2, HB3, 7G8 and GB4 in this study. Laboratory of Assay Development and Screening Technology [ADST] and NIH Chemical Genomics Center [NCGC] Boston University, Chemistry Department, Center for Chemical Methodology and Library Development [CMLD-BU] NIH National Institute of Allergy and Infectious Diseases [NIAID]
# ADST Assay Protocol Summary: The 1536-well SYBR Green viability assay was based on the method of Bennett et al (2004) and described previously in 1536-well format (Yuan J., et al. 2009). For screening 3 ul culture medium was dispensed into 1536 well black clear bottom plates (Aurora Biotechnologies) using a Multidrop Combi (Thermo Fisher Scientific Inc.), 23 nL compounds in DMSO were added by a pin transfer (Cleveland, P.H. and Koutz, P.J, 2005) using a pin tool-based delivery system (Kalypsys), and 5 ul of erythrocytes infected with P. falciparum one of five lines (cp250, Dd2, HB3, 7G8 or GB4, 0.3% parasitemia, 2.5% hematocrit final concentration) were added. The plates were incubated at 37C in a humidified incubator in 5% CO2 for 72 h, and 2 ul lysis buffer (20 mM Tris HCl, 10 mM EDTA, 0.16% saponin, 1.6% triton X, 10X SYBR Green I (supplied as 10,000X final concentration by Invitrogen) was added to each well. The plates were mixed for 25 sec with gentle shaking and incubated overnight at room temperature in the dark. The following morning, fluorescence intensity at 485(14) nm excitation and 535(25) nm emission wavelengths was measured on an EnVision (Perkin Elmer) plate reader. Plate reads were normalized relative to the control inhibitor (0.29 uM artemisinin) and vehicle (DMSO) wells present on each plate and then corrected by an algorithm using vehicle-only control plates at the beginning and end of the compound plate stack. References Shah, S. (2010). The Fever: how malaria has ruled humankind for 500,000 years. New York, Sarah Crichton Books. CDC web site, http://www.cdc.gov/malaria/about/biology/index.html Mu, J., Myers, R.A., Jiang, H., Liu, S., Ricklefs, S., Waisberg, M., Chotivanich, K., Wilairatana, P., Krudsood, S., White, N.J., et Plasmodium falciparum genome-wide scans for positive selection, recombination hot spots and resistance to antimalarial drugs Nature Genetics 2010, 42, pp 268-271 Bennett TN, Paguio, M., Gligorijevic, B., Seudieu, C., Kosar, A. D., Davidson, E., and Roepe, P. D. Novel, rapid, and inexpensive cell-based quantification of antimalarial drug efficacy Antimicrobial Agents Chemother. 2004, 48(5): pp 1807-10 Yuan J, Johnson RL, Huang RL, Wichterman J, Jiang HY, Hayton K, Fidock DA, Wellems TE, Inglese J, Austin CP, Su XZ. […]
# Potency is the fitted concentration of half-maximal effect.
row,SMILES,Potency
1,CC(=O)[C@]12C[C@@H]3CCCN(C(=O)N[C@@H]1c1ccccc1)[C@@H]32,inactive
2,COC(=O)C12CC3=CCC4C(=O)N(c5ccccc5)C(=O)C4C3Cc3ccccc3[C@H]1CNC2=O (stereo not given in full),inactive
3,CC(=O)[C@@]12C3[C@@H](CCN3C(=O)N[C@H]1c1ccccc1)[C@H]2c1ccccc1 (stereo not given in full),inactive
4,COC(=O)C1=C[C@H]([C@@H](C)[C@H](OC)c2ccccc2Br)[C@H]2[C@H]1c1ccccc1N2C,1.9 µM (active) and inactive
5,C=C(C)C(=O)CP(=O)(OCC)OCC,inactive
6,COC(=O)C1(C)C2CC(C)C(c3ccccc32)N1C(=O)C(F)(F)F (stereo not given),inactive
7,COC(=O)C1=NN=C(C(=O)OC)[C@@]2(C)c3ccccc3NC12 (stereo not given in full),inactive
8,CCOC(=O)[C@]12C[C@]3(C)CCCN(C(=O)N[C@@H]1c1ccccc1)[C@@H]32,inactive
9,CCOC(=O)[C@@]12[C@@H]3[C@@H](CCN3C(=O)N[C@H]1c1ccccc1)C2(C)C,inactive
10,CC(=O)[C@]12[C@H](c3ccccc3)[C@@H]3CCN(C(=O)N[C@H]1c1ccccc1)[C@@]32C,inactive
11,CCC[C@]12CCN3C(=O)N[C@@H](c4ccccc4)[C@](C(=O)OCC)(C1)[C@H]32,inactive
12,COC(=O)C1=C2CCO[C@H]2[C@@H]2[C@@H](C)[C@H](OC)c3ccccc3[C@@H]12,inactive
13,COC(=O)C1=C2CCO[C@@H]2[C@H]2[C@@H](C)[C@H](OC)c3ccccc3[C@H]12,inactive
14,COC(=O)[C@]12C[C@@H]3CCN(C(=O)N[C@@H]1c1ccccc1)[C@@]32C,inactive
15,CCOC(=O)[C@]12C[C@@H]3OCCN(C(=O)N[C@@H]1c1ccccc1)[C@@H]32,inactive
16,COC(=O)C1C2CC(C)C(c3ccccc32)N1C(=O)C(F)(F)F (stereo not given),inactive
17,C=C1[C@@H]2CCN3C(=O)N[C@@H](c4ccccc4)[C@@]1(C(=O)OCC)C23 (stereo not given in full),inactive
18,CC(=O)[C@]12C[C@]3(C)CCCN(C(=O)N[C@@H]1c1ccccc1)C32 (stereo not given in full),inactive
19,COC(=O)[C@@H]1[C@@H](c2ccccc2)[C@H]2C(=O)c3c(OC)cc(OC)cc3O[C@@]12c1ccc(OC)cc1,inactive
20,CCOC(=O)[C@]12C[C@]3(C)CCN(C(=O)N[C@@H]1c1ccccc1)[C@@H]32,inactive
21,COC(=O)[C@@]1(C=C2c3ccccc3[C@@H](OC)[C@@H]2C)[C@@H]2Oc3ccccc3[C@@H]21,inactive
22,COC(=O)[C@@]1(C=C[C@@H](C)[C@H](OC)c2ccccc2Br)[C@@H]2Oc3ccccc3[C@@H]21,inactive
23,CCOC(=O)[C@@]12C3[C@@H](CCN3C(=O)N[C@@H]1c1ccccc1)[C@@H]2C (stereo not given in full),inactive
24,CCOC(=O)[C@]12C[C@@H]3CCN(C(=O)N(C(C)=O)[C@@H]1c1ccccc1)[C@@H]32,inactive
25,CCOC(=O)[C@]12C[C@]3(OC)CCN(C(=O)N[C@@H]1c1ccccc1)[C@@H]32,inactive
